Compounds with a hit are over-represented: about 3% of the library has one in this group of screens.
SENP8 block-1: human SENP8 protease inhibitors, primary screen, biochemical, fluorescence, Nedd8 protein substrate, uHTS; Sentrin-specific protease 8 (Homo sapiens), Q96LD8; recombinant SENP8; inhibition, % at 20 µM; 0.64% of 360,000 active; AID 602440, 2012; in the data active = inhibition mostly above about 40%, no sharp cut-off; inactive = mostly below about 27%
Target sequence (Q96LD8 whole entry, looked up): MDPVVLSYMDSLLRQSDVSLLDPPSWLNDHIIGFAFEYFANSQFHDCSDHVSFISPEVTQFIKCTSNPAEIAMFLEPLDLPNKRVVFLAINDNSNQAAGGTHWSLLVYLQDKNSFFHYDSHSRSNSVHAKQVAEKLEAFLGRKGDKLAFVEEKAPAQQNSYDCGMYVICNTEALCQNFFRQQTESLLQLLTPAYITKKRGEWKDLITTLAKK
C8 TRAIL sens: viability loss with TRAIL in NB7+C8 cells, primary screen, TRAIL sensitizer project, cell-based, ATPlite luminescence; inhibition (viability loss, TRAIL sensitization), % at 10 µM; 1% of 360,000 active; AID 624354, 2012;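 active = compounds causing at least 50% loss of cell viability in the single-dose screen, relative to plate controls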
SENP8 block-2: SENP8 protease inhibitors, primary screen, biochemical, luminescence; 1.2% of 330,000 active; AID 2540, 2010; Sentrin-specific protease 8 (Homo sapiens), Q96LD8; inhibition, % at 10 µM; purified SENP8, Z-RLRGG-aminoluciferin cleavage; in the data active = inhibition above about 50%
SENP7 inh: SENP7 protease inhibitors, primary screen, biochemical, luminescence, uHTS | recombinant SENP7, Z-RLRGG-aminoluciferin luminescence, 40 min | inhibition, % at 5 µM | 1.5% of 330,000 active | AID 434973, 2010;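 active = inhibition above about 50% at the single test dose, limit read from the data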;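 also: plate controls were DMSO with enzyme for no effect and no enzyme buffer wells for full effect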
PPC-1+TRAIL kill: compounds killing PPC-1 cancer cells with TRAIL present, primary screen, TRAIL potentiator project, ATPLite luminescence, uHTS; PPC-1 cells + TRAIL, ATPLite viability luminescence; cell killing (% activity), % at 4 µM or 5 µM; 0.41% of 220,000 active;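 active = cell killing above 50% in the first pass at 4 µM, then a duplicate retest at 5 µM averaging 50% or more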;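 also: plate controls were cells with TRAIL plus DMSO for no effect and medium-only wells lacking cells for full effect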
SENP6 inh: SENP6 protease inhibitors, primary screen, biochemical, luminescence, uHTS | Sentrin-specific protease 6 (Homo sapiens), Q9GZR1 | Recombinant SENP6 catalytic domain, aminoluciferin luminescence | inhibition, % at 10 µM | 1.8% of 330,000 active | AID 2599, 2010;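 active = inhibition above about 50% at the single tested dose, limit read from the data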;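 also: plate controls were DMSO wells with enzyme for no effect and DMSO wells lacking enzyme for full effect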
SENP8 confirm: SENP8 protease inhibitors, retest, confirmation, biochemical, luminescence, single concentration; inhibition, % at 12.5 µM; Recombinant SENP8, Z-RLRGG-aminoluciferin luminescence, 60 min; shares compounds with SENP7 inh; AID 488912, 2010; 40% of 6,200 active;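 active = mean inhibition across replicates above about 50%, limit read from the data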
SENP6 conf: SENP6 protease inhibitors, confirmation, biochemical, luminescence, single concentration | shares compounds with SENP7 inh | recombinant SENP6, Z-RLRGG-aminoluciferin luminescence | inhibition, % at 12.5 µM | 58% of 6,200 active | AID 488915, 2010
SENP7 confirm: SENP7 protease inhibitors, retest, confirmation, biochemical, luminescence, single concentration. shares compounds with SENP7 inh. recombinant SENP7, Z-RLRGG-aminoluciferin luminescence, 40 min. inhibition, % at 12.5 µM. 69% of 6,200 active
Casp3 select: caspase-3 protease inhibitors, confirmation, selectivity assay for SENP inhibitor project, biochemical, single concentration; shares compounds with SENP7 inh; 60% of 6,200 active; purified caspase-3, Z-DEVD-aminoluciferin luminescence, 60 min; inhibition, % at 12.5 µM; AID 488918, 2010;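 active = mean inhibition above about 50%, limit read from the data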;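 also: plate controls were enzyme with DMSO for no effect and wells without caspase-3 for full effect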
Target sequence (P42574 28-227 limits assumed): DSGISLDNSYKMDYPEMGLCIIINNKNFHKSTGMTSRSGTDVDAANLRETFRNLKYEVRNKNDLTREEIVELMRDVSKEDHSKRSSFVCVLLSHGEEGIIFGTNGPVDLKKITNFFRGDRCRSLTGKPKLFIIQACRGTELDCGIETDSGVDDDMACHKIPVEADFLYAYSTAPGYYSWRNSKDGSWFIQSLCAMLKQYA
SENP luc ctr: luminescence interference (SENP counter-screen); Pre-incubated SENP8/Z-RLRGG-aminoluciferin, luciferase luminescence interference; 39% of 6,200 active; shares compounds with SENP7 inh; inhibition, % at 12.5 µM;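 active = mean inhibition above about 50% when retested at one dose, limit read from the data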;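 also: plate controls were DMSO wells with completed reaction for no effect and substrate without enzyme for full effect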
The depositor's hits bear a star.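 The calls were made as follows, unless noted: active = mean inhibition above about 50% in the one-dose retest (limit read from the data); inactive = the rest.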

For CC(C)OCCCNC(=O)c1c(N)n(CC2CCCO2)c2nc3ccccc3nc12 (centres undefined) the results were SENP8 block-1 -266, C8 TRAIL sens 6, SENP8 block-2 92*, SENP7 inh 66*, PPC-1+TRAIL kill 25, SENP6 inh 94*, SENP8 confirm -20, SENP6 conf 12, SENP7 confirm 4, Casp3 select -8 and SENP luc ctr -15.
O=C(c1cc2c(s1)-c1ccccc1OC2)N1CCC2(CC1)OCCO2 was read as SENP8 block-1 -277, C8 TRAIL sens 12, SENP8 block-2 70*, SENP7 inh 84*, PPC-1+TRAIL kill 4, SENP6 inh 84*, SENP8 confirm 75*, SENP6 conf 75*, SENP7 confirm 94*, Casp3 select 84* and SENP luc ctr 80*.
`O=[N+]([O-])c1ccc(C(=Nc2ccccc2)N2CC2)cc1` gave SENP8 block-1 26 and C8 TRAIL sens -12.
Screening CC(C)[C@H]1C(=O)N2CCC[C@H]2[C@]2(O)O[C@](NC(=O)[C@@H]3C=C4c5cccc6[nH]cc(c56)C[C@H]4N(C)C3)(C(C)C)C(=O)N12 returned SENP8 block-1 -379, C8 TRAIL sens -2, SENP8 block-2 43, SENP7 inh 40, PPC-1+TRAIL kill 33, SENP6 inh 52*, SENP8 confirm -11, SENP6 conf 4, SENP7 confirm -7, Casp3 select -2 and SENP luc ctr -8.
For COc1ccc(OC(=O)N(C)C[C@@H]2OCc3cnnn3CCCC(=O)N([C@@H](C)CO)C[C@@H]2C)cc1 the results were SENP8 block-1 19 and C8 TRAIL sens 2.
For COc1ccc(C(=O)N/N=C/C23CC[C@@H](O)CC2(O)CC[C@@H]2[C@@H]3CCC3(C)C(C4=CC(=O)OC4)CCC23O)cc1 (some centres undefined) the results were SENP8 block-1 -7, C8 TRAIL sens 36, SENP8 block-2 -7, SENP7 inh -3, PPC-1+TRAIL kill 11 and SENP6 inh -13.
COC(=O)C1=C(c2cccc(C#N)c2)C[C@@H]2CC[C@H]1N2C(=O)N1CCOCC1 was read as SENP8 block-1 19, C8 TRAIL sens 3, SENP8 block-2 4, SENP7 inh 8 and SENP6 inh -1.
For CCC(C)N1C(=O)NC(=O)C2(Cc3c(ccc4ccccc34)N(C)C2)C1=O (centres undefined) the results were SENP8 block-1 -28, C8 TRAIL sens 11, SENP8 block-2 11, SENP7 inh 16, PPC-1+TRAIL kill 2, SENP6 inh 76*, SENP8 confirm -20, SENP6 conf -7, SENP7 confirm -6, Casp3 select -6 and SENP luc ctr -6.
Screening COC(=O)c1nc(-c2ccc3c(n2)C(=O)C(N)=C(OC)C3=O)c(N)c(-c2ccc(OC)c(OC)c2O)c1C returned SENP8 block-1 49*, C8 TRAIL sens 46, SENP8 block-2 81*, SENP7 inh 13, PPC-1+TRAIL kill 29, SENP6 inh 76*, SENP8 confirm -8, SENP6 conf -3, SENP7 confirm 10, Casp3 select -2 and SENP luc ctr -4.
`CCN(CC)P(c1n(C)cc[n+]1C)N(CC)CC` gave SENP8 block-1 13, C8 TRAIL sens 0, SENP8 block-2 -6, SENP7 inh -9, PPC-1+TRAIL kill 25 and SENP6 inh -24.
`CC(C)OC(=O)c1c(N)n(CC2CCCO2)c2nc3ccccc3nc12` (centres undefined) gave SENP8 block-1 inactive, C8 TRAIL sens 3, SENP8 block-2 39, SENP7 inh 39, PPC-1+TRAIL kill 10, SENP6 inh 51*, SENP8 confirm 6, SENP6 conf 3, SENP7 confirm 0, Casp3 select -2 and SENP luc ctr -1.
`COc1ccc(Cn2c(N)c(C(=O)NCc3ccco3)c3nc4ccccc4nc32)cc1` gave SENP8 block-1 -415, C8 TRAIL sens 2, SENP8 block-2 25, SENP7 inh 28, PPC-1+TRAIL kill 20, SENP6 inh 58*, SENP8 confirm -4, SENP6 conf -6, SENP7 confirm -4, Casp3 select -1 and SENP luc ctr -6.
`CC(C)C(O)(C(=O)OCC1=CCN2CCC(O)C12)C(C)O` (centres undefined) gave SENP8 block-1 4 and C8 TRAIL sens -7.
CCCCCn1c(N)c(C(=O)NCc2cccs2)c2nc3ccccc3nc21 was read as SENP8 block-2 84*, SENP7 inh 40, PPC-1+TRAIL kill -4, SENP6 inh 80*, SENP8 confirm 12, SENP6 conf 14, SENP7 confirm 8, Casp3 select -2 and SENP luc ctr -4.
CCOc1cc(/C=C2/C(=O)NC(=O)N(c3ccc(CC)cc3)C2=O)ccc1OC(=O)c1cccs1 was read as SENP8 block-1 19, C8 TRAIL sens 7, SENP8 block-2 -6, SENP7 inh 1, PPC-1+TRAIL kill -14 and SENP6 inh -4.
`CC(C)CCOC(=O)c1c(N)n(CC2CCCO2)c2nc3ccccc3nc12` (centres undefined) gave SENP8 block-1 inactive, C8 TRAIL sens -19, SENP8 block-2 -1, SENP7 inh 9, PPC-1+TRAIL kill 8 and SENP6 inh 7.
COc1ccc(-c2nc3ccccc3c(=O)o2)cc1 was read as SENP8 block-1 9, C8 TRAIL sens 55*, SENP8 block-2 19, SENP7 inh 90*, PPC-1+TRAIL kill 47, SENP6 inh 81*, SENP8 confirm 63*, SENP6 conf 44, SENP7 confirm 75*, Casp3 select 54* and SENP luc ctr 34.

From PubChem BioAssay
